esBAF inh: Bmi1 luciferase reporter increase in mESCs, primary screen, esBAF inhibitor project, mouse ES cells, Bmi1 luciferase knock-in, single point; 24 h; 100% = twice the neutral-well signal; reporter increase, % at 12.5 µM; 2% of 350,000 active; AID 602393, 2012; in the data active = activation above about 40%; inconclusive = no clear call, values can overlap the other calls;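 note: 0% = median of the plate's neutral control wells and 100% = double that signal; a rise in the Bmi1 reporter signal indicates esBAF inhibition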
DAX1 inh: DAX1 (NR0B1) inhibitors on StAR promoter, primary screen, cell-based, luminescence, SF-1 (NR5A1), full-length DAX-1; inhibition, % at 6.8 µM; HEK293T StAR-luciferase reporter, SF-1/DAX-1 repression relief; 1.1% of 370,000 active;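 active = inhibition above the mean over all tested compounds plus 3 SD, cut at about 3.6% in these data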;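 note: 0% = DAX-1 cells with DMSO and 100% = cells lacking DAX-1 with DMSO; higher inhibition means more luminescence from relief of DAX-1 repression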
hgDAF-12 ag: H. glycines DAF-12 receptor agonists, primary screen, cell-based, luminescence, HEK293, GAL4 fusion, UAS-luciferase; Nuclear hormone receptor DAF-12 (Heterodera glycines), GAL4 fusion; HEK293 GAL4-hgDAF12 UAS-luciferase reporter, agonist luminescence; normalized to butyrate control; activation, % at 6.8 µM; 1.8% of 370,000 active; AID 687014, 2013;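 active = activation above a cutoff set at the mean of all screened compounds plus 3 SD, cut at about 10% in these data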;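 note: 0% = DMSO wells and 100% = sodium butyrate wells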
Wnt act: Wnt/beta-catenin pathway activators, primary screen, cell-based, plate reader, single point; 1.2% of 300,000 active; activation, % at 9.35 µM; Wnt/beta-catenin reporter cell assay, activator; in the data active = activation above about 30%, passing the limit was not always enough; inconclusive = no clear call, values can overlap the other calls;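 note: 0% = neutral control wells and 100% = positive control wells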
ssDAF-12 act: S. stercoralis DAF-12 nuclear receptor activators, primary screen, cell-based, luminescence, HEK293, GRIP1 co-expression, lit1-tk-luc; Nuclear hormone receptor DAF-12 (Strongyloides stercoralis); HEK293 ssDAF-12/GRIP1 lit1-tk-luc reporter; % of 3 µM dafachronic acid response; activation, % at 6.8 µM; 1% of 370,000 active; AID 652126, 2013;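 active = activation above the mean over all tested compounds plus 3 SD, cut at about 0.9% in these data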;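 note: 0% = DMSO-only wells and 100% = 3 µM delta7-dafachronic acid wells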
hcDAF12 agonist: H. contortus DAF-12 nuclear receptor activators, primary screen, cell-based, luminescence, HEK293, lit1-tk-luc reporter | HEK293 hcDAF-12 lit1-tk-luc reporter; 0% DMSO, 100% Δ7-dafachronic acid | activation, % at 6.8 µM | 1.4% of 370,000 active | AID 652067, 2013;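 active = activation above the mean of all tested compounds plus 3 SD, cut at about 5.5% in these data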;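 note: 100% = response to 3 µM Δ7-dafachronic acid high control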
hgDAF12 ag: H. glycines DAF-12 receptor agonists, confirmation, cell-based, luminescence, HEK293, GAL4-LBD fusion. shares compounds with hgDAF-12 ag. HEK293 GAL4-hgDAF12 luciferase reporter, agonist mode; percent of butyrate response. activation, % at 6.8 µM. 80% of 3,300 active. AID 743050, 2013;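 active = mean activation over triplicate wells above the hit cutoff derived from the earlier primary screen, cut at about 11% in these data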;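 note: 0% = DMSO low control and 100% = 2 mM sodium butyrate high control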
LXRb DAF12 ctr: LXR agonists, Gal4 luciferase reporter, confirmation, counter-screen for hgDAF-12 agonist project, cell-based, luminescence, HEK293, H. glycines campaign; shares compounds with hgDAF-12 ag; 24 h; activation, % at 6.8 µM; 3,300 tested, under 10 active;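 active = mean activation of the triplicate above a set limit carried over from the primary screen, none filed active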
Target sequence (P55055 whole entry, looked up, the tested form may be a part): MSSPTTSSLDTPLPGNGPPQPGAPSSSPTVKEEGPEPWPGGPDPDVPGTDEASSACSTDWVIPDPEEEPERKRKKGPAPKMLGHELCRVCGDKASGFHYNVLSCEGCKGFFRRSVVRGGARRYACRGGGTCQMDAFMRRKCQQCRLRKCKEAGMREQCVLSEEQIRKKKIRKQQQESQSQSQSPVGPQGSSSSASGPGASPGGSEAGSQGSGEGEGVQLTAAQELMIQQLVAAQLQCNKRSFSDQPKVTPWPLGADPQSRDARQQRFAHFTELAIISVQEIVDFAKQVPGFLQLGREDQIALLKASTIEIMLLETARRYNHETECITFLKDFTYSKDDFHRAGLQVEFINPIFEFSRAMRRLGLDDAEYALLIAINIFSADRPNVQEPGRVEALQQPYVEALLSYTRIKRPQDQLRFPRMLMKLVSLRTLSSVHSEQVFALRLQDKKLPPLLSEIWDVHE
* marks the source's active call; other numbers are inactive results; ? = inconclusive; . = no result shown. Rows were chosen to be rich in hits. Some 4.2% of all compounds tested hit in one or more screens of this group.

SMILES	esBAF inh	DAX1 inh	hgDAF-12 ag	Wnt act	ssDAF-12 act	hcDAF12 agonist	hgDAF12 ag	LXRb DAF12 ctr
COC(=O)C[C@@H]1CC[C@@H]2[C@H](COc3ccc(NS(=O)(=O)c4cccc(F)c4)cc3C(=O)N2C)O1	-7	.	.	.	.	.	.	.
O=C(c1ccccc1)c1ccc(N2CCOCC2)c(F)c1	58*	2	16*	30	-2	1	14*	1
Fc1ccccc1CSc1nnc(-c2ccccc2)o1	31	2	18*	68*	0	2	14*	1
O=C(N/N=C\c1cccc(Cl)c1)c1n[nH]c2c1CCCC2	.	3	14*	?	-1	2	11*	1
Cc1[nH]nc(N)c1N=Nc1ccc(Br)cc1	.	1	6	8	-1	1	.	.
CO/N=C/NC(=O)N1OC[C@@H]2COc3ccc4ccccc4c3[C@@H]21	.	0	-1	.	-1	-2	.	.
CCNC(=O)[C@@H]1[C@@H](CO)[C@@H]2Cn3c(ccc(-c4ccc(OC)cc4)c3=O)[C@H]1N2S(C)(=O)=O	-7	.	.	.	.	.	.	.
O=C(NCc1cccs1)c1cc(-c2cccs2)on1	?	1	15*	.	-1	2	15*	0
C[C@H](CO)N1C[C@H](C)[C@H](CN(C)C(=O)c2ccncc2)Oc2ncc(C3=CCCC3)cc2C1=O	3	.	.	.	.	.	.	.
CCc1ccc(-c2cn3c(n2)SCC3)cc1	29	4.0*	16*	14	0	2	14*	1
O=c1c(-c2ccc(O)cc2)coc2cc(O)cc(O)c12	57*	3	17*	44*	0	3	10	0
O=C(Nc1ccc(SC(F)F)cc1)c1ccccc1F	.	3.9*	16*	17	0	5	15*	1
C[C@@H]1CCCCO[C@H](CN(C)C(=O)NC2CCCCC2)[C@H](C)CN([C@H](C)CO)C(=O)c2cc(NC(=O)C3CCCCC3)ccc2O1	-5	.	.	.	.	.	.	.
COc1cccc(NC(=O)N2C[C@H](O)COC[C@H]3O[C@@H](CC(=O)NCCCN4CCOCC4)CC[C@@H]32)c1	6	.	.	.	.	.	.	.
COCCNc1nnc(SC(C)C(=O)Nc2ccc(-c3nc4ccc(C)cc4s3)cc2)s1 (stereo unspecified)	9	2	9	.	0	3	.	.
C[C@@H]1CN([C@H](C)CO)C(=O)c2cc(NS(=O)(=O)c3ccc(Cl)cc3)ccc2O[C@@H]1CN(C)S(C)(=O)=O	3	.	.	.	.	.	.	.
Fc1cccc(-c2cc3nc4c(c(N5CCOCC5)n3n2)CCCC4)c1	.	2	5	?	-1	1	.	.
CC(C)NC(=O)Nc1ccc2c(c1)C(=O)N([C@@H](C)CO)C[C@@H](C)[C@H](CN(C)CC1CCCCC1)OCCCC[C@@H](C)O2	0	.	.	.	.	.	.	.
O=C(N/N=C/c1ccc(Cl)cc1)c1ccc2c(c1)OCO2	63*	0	14*	18	-1	0	17*	0
Clc1ccc(Cc2noc(-c3cccs3)n2)cc1	63*	1	19*	.	-1	1	9	0
O=C(/C=C/c1ccccc1Cl)Nc1ccc2c(c1)C(=O)NC2=O	1	0	2	-5	-2	-2	.	.
CO[C@@H]1CN(C)C(=O)c2cc(NC(=O)Cc3ccccc3)ccc2OC[C@@H](C)N(CC2CC2)C[C@H]1C	2	.	.	.	.	.	.	.
COc1ccc2c(c1OC)C(=O)OC2Nc1nc(-c2cc3ccccc3oc2=O)cs1 (stereo unspecified)	8	4.3*	18*	.	1	5	17*	1
COc1ccc(NC(=O)N(C)C[C@@H]2Oc3ncc(-c4cccnc4)cc3C(=O)N([C@@H](C)CO)C[C@@H]2C)cc1	-2	.	.	.	.	.	.	.
O=C(COC(=O)c1ccccc1Cc1ccccc1)Nc1ccc(SC(F)F)cc1	.	3	14*	-2	0	3	17*	1
SMILES	esBAF inh	DAX1 inh	hgDAF-12 ag	Wnt act	ssDAF-12 act	hcDAF12 agonist	hgDAF12 ag	LXRb DAF12 ctr
O=C(Nc1nccs1)c1ccc(-c2ccc(F)cc2)o1	.	3	17*	37*	1	2	14*	1
CCOC(=O)N1CCC(NC(=O)c2cc3ccccn3n2)CC1	4	1	16*	-8	-2	-1	-1	0
Cc1cc(C)n2nc(C(=O)Nc3nccs3)nc2n1	17	1	17*	.	0	4	12*	0
COc1ccc(NC(=O)Nc2ccc3c(c2)C(=O)N([C@H](C)CO)C[C@@H](C)[C@H](CN(C)S(=O)(=O)c2ccc(F)cc2)OCCCC[C@@H](C)O3)cc1	9	.	.	.	.	.	.	.
C[C@@H]1CCCCO[C@@H](CN(C)C(=O)Nc2ccccc2)[C@H](C)CN([C@@H](C)CO)C(=O)c2cc(NC(=O)c3ccccc3)ccc2O1	3	.	.	.	.	.	.	.
O=C(COc1cccc2cccnc12)Nc1nccs1	29	1	14*	53*	1	4	10*	1
CCCC(=O)Nc1ccc2c(c1)C(=O)N(C)[C@@H]1CC[C@@H](CC(=O)NCCc3ccncc3)O[C@@H]1CO2	-2	.	.	.	.	.	.	.
COc1ccc2nc(NC(=O)CCc3ccc(OC)c(OC)c3)sc2c1	.	0	-2	-2	-2	-3	.	.
Cc1ccc(CSCC(=O)NCc2ccc(F)cc2)cc1	.	0	-3	-1	-2	-1	.	.
O=C(N/N=C/C(Cl)=C/c1ccccc1)c1ccccn1	.	3	15*	17	0	4	12*	1
C[C@H](CO)N1C[C@H](C)[C@H](CN(C)Cc2ccncc2)Oc2ncc(C#CC3CCCC3)cc2C1=O	-3	.	.	.	.	.	.	.
N/C(=N\OC(=O)CCN1C(=O)c2ccccc2C1=O)c1ccccn1	-1	-1	2	-1	-1	0	.	.
CN(C)Cc1c(-c2ccc(Cl)cc2)nc2ccccn12	34	2	18*	-3	-1	3	10	1
O=C(Nc1ccc(N2CCCCC2)cc1)C(Cl)c1ccccc1 (stereo unspecified)	.	1	19*	.	0	5	9	0
